# Most compounds without a hit are left out; they make up all but 3.6% or so of the library.
# PLK1 PBD block = inhibitors of human PLK1 polo-box domain binding; 360,000 compounds, 2.8% hits; Plk1 PBD binding of FITC phosphopeptide, fluorescence polarization; Potency, µM, without a hit: max response, negative = inhibition, most hits filed as inhibitors; P53350; note: potency is the fitted concentration of half-maximal effect; series mostly up to about 57 µM; % is set by controls: 0 for no effect and ±100 for the full control effect; nearly all actives have a fitted effect of over 65% in size
# Rango dissoc inh = prevents RanGTP from dissociating the Rango-importin beta complex | O95149+P62826 | Biochemical FRET Rango-importin beta, RanGTP-induced dissociation | Potency, µM (series often up to 46.1 µM), without a hit: top-dose activity change, negative = inhibition | 340,000 compounds, 0.071% hits | AID 540253; calls by dose curve; note: potency is the fitted concentration of half-maximal effect; % of control where 0% means no effect; nearly all actives have a fitted effect of over 45% in size
#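 Recombinant Rango FRET biosensor (EYFP–snurportin 1 IBB–cerulean CFP10) at 0.1 uM premixed with 0.25 uM importin beta in PBS, 1 mM DTT, 0.02% Tween-20, 0.1% BSA. Compound added 5 min; RanGTP-RCC1 (0.6 uM Ran, 2 mM GTP, 0.2 uM RCC1) then triggers release, read at 45 min.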
# Rango-impB inh = inhibitors of Rango-importin beta complex formation; Potency, µM (titrated, usually from 92.2 µM), inactives show at the top dose inhibition of complex formation; Q14974; Rango CFP/YFP FRET sensor + importin beta, 45 min; 340,000 compounds, 0.031% hits; calls by dose curve;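 note: potency is the fitted concentration of half-maximal effect; 0% = DMSO wells and 100% = buffer wells lacking importin beta; nearly all actives have a fitted effect of over 15% in size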
#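 FRET biosensor Rango (snurportin 1 IBB between N-terminal EYFP and C-terminal Cerulean), 50 nM in PBS/1 mM DTT/0.02% Tween-20/0.1% BSA, preincubated 5 min RT with compound; 0.125 microM importin beta added, 45 min RT, CFP/YFP FRET ratio read.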
# KAT2A inh = inhibitors of human GCN5L2 histone acetyltransferase; 390,000 compounds, 0.21% hits; GCN5L2 HAT assay, ThioGlo1 CoA-SH fluorescence; Potency, µM (series often up to 58.9 µM), without a hit: at the highest dose activity change, negative = inhibition, actives largely listed as inhibitors; note: potency is the fitted concentration of half-maximal effect; % is set by controls: 0 for no effect and ±100 for the full control effect
#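 Compounds, pin-transferred from DMSO stocks, meet 20nM GCN5L2 for 15 min before the reaction begins with H3(1-25) peptide (75uM) and acetyl-CoA (70uM). Thiol-reactive ThioGlo1 reports CoA release over 20 min at room temperature.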
# VDR inh = vitamin D3 receptor (human) inhibition | P11473 | VDR-SRC2-3 peptide fluorescence polarization, 2 h | Potency, µM, for inactives: max response, negative = inhibition, most hits filed as inhibitors | 400,000 compounds, 0.93% hits | AID 504847; note: potency is the fitted concentration of half-maximal effect; % is set by controls: 0 for no effect and ±100 for the full control effect
# Target sequence (P11473 whole entry, looked up): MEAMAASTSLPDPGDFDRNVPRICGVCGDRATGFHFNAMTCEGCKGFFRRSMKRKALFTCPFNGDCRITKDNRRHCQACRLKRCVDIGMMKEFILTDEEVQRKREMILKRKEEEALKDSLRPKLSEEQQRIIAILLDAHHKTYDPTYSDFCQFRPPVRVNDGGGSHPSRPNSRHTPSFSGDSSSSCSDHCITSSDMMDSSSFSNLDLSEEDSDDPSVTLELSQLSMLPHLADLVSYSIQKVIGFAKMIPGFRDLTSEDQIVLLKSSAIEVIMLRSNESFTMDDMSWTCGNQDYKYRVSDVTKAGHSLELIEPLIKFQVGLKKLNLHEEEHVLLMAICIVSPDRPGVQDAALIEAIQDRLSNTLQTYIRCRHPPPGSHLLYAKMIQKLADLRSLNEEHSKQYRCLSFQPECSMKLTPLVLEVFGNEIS
#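 After 23 nl compound addition and a short centrifugation, plates sat for 2 hours at ambient temperature; polarization of fluorescence then indicated loss of VDR binding to peptide SRC2-3.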
# PI5P4Ka inh = inhibitors of human PI5P4K alpha; 330,000 compounds, 1.2% hits; AID 652105; max response, %; PI5P4Kalpha enzyme, ADP-Glo luminescence, 60 min; hits give low values; P48426; active = max response of -50% or lower; inconclusive = between -30% and -50%; inactive = -30% or higher; note: value at the top dose of about 77 µM; % is set by controls: 0 for no effect and ±100 for the full control effect
#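 Human PI5P4Kalpha with substrate in 0.038 M HEPES pH 7.4, 0.28 mM EGTA, 0.1% CHAPS, 5% DMSO; reaction started with 5 microM ATP (final), 60 min at room temperature. ADP formed read by ADP-Glo luminescence.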
# * = called active by the depositor; ? = inconclusive; nt = no result given. Unless noted, calls come from the whole dose curve; as a rule, active = well fitted curve in the direction sought with a large enough effect; inconclusive = small, poorly fitted or top-dose-only effect, or another doubt; inactive = no such curve, though single readings can be large; an effect the other way counts as inactive or inconclusive.
SMILES,PLK1 PBD block,Rango dissoc inh,Rango-impB inh,KAT2A inh,VDR inh,PI5P4Ka inh
O=C(O)CCn1cnc2onc(-c3ccccc3Cl)c2c1=O,nt,nt,nt,2.5%,-13.5%,nt
NC(=O)CSc1nc2c(c(=O)n1-c1ccccc1)C1(CCCCC1)Cc1ccccc1-2,-16.3%,8.8%,1.0%,1.4%,-2.4%,2.9
Cc1ccc(C(c2c(C)[nH][nH]c2=O)c2c(C)[nH][nH]c2=O)cc1,26.7µM*,41.4%,2.4%,4.5%,?,12.8
CCOc1ccc(CCNC(=O)CCSCc2ccc(Cl)cc2)cc1OCC,nt,nt,nt,-2.6%,14.5%,nt
O=C(Cl)COCc1ccccc1,nt,nt,nt,0.0%,-0.1%,nt
Cc1cc(/C=C2\SC(=S)NC2=O)cc(C)c1O,19.5%,?,?,?,-9.4%,-75.7*
Nc1cccc(S(=O)(=O)N2CCOCC2)c1,nt,nt,nt,nt,-8.5%,nt
CCOc1ccccc1CNC(=O)C1CCN(S(=O)(=O)c2ccc3c(ccn3C)c2)CC1,nt,nt,nt,1.2%,2.6%,nt
O=C(O)/C=C/c1cn(Cc2ccccc2)nc1-c1ccc(Cl)cc1,-3.3%,9.5%,0.9%,-2.7%,1.8%,1.5
O=C1CC(Sc2nnc(-c3ccccc3)o2)C(=O)N1c1ccccc1 (stereo not drawn),?,-21.0%,0.0%,-0.2%,-4.9%,nt
CCCCCCCCCCCCCCCCCCc1ccc(C(=O)/C=C\C(=O)O)cc1,nt,nt,nt,2.82µM*,?,nt
Cc1cccn2c(=S)[nH]nc12,0.5%,?,1.9%,nt,?,-59.0*
O=C(Nc1nnc(COc2ccc(Cl)cc2)s1)C1CCCO1 (stereo not drawn),5.97µM*,0.6%,0.2%,-11.3%,-8.8%,?
C[N+](C)(C)CC[N+]1(C)Cc2c(Cl)c(Cl)c(Cl)c(Cl)c2C1,nt,nt,nt,20µM*,-8.4%,nt
CC[C@H]1C=C[C@@H](C(C(=O)OC)C(=O)OC)CN1C(C)=O,26.7µM*,-4.0%,-0.8%,nt,79.4µM*,?
CCOC(=O)C1=C(C)c2ccccc2OC1(CC)C(=O)OCC (stereo not drawn),1.0%,-5.1%,5.6%,-3.2%,?,7.7
CCc1ccc(C2CC(c3ccc(C)cc3)n3nc(N)nc3N2)cc1 (stereo not drawn),23.8µM*,3.9%,0.9%,nt,?,0.1
O=C1/C(=C\c2cccs2)CCC/C1=C/c1cccs1,nt,nt,nt,?,39.8µM*,nt
CCCCOc1ccc(S(=O)(=O)N2CCN(c3ccccc3OCC)CC2)cc1,nt,nt,nt,-3.9%,-3.2%,nt
O=C(COC(=O)CCN1C(=O)c2ccccc2C1=O)Nc1ccc(S(=O)(=O)N2CCCC2)cc1,-8.6%,-1.7%,0.3%,-8.4%,-11.6%,3.3
Cc1ccc(CCNC(=O)C(C)n2nc(C)c3c(C)n(-c4ccc(C)cc4)nc3c2=O)cc1 (stereo not drawn),nt,nt,nt,-0.2%,7.5%,nt
COc1cc(OC)c(OC)cc1/C=N/n1c(COc2ccccc2)n[nH]c1=S,26.7µM*,-9.2%,2.7%,1.1%,-24.3%,-19.7
Cc1ccc([C@@H]2CC=C(C(=O)O)[C@H](c3ccc(Cl)cc3)N2S(=O)(=O)c2ccccc2C)cc1,21.2µM*,-4.7%,?,-24.3%,-14.3%,0.3
O=C(CCC(=O)Nc1ccc(F)cc1)N/N=C/c1ccc(O)cc1O,-15.5%,?,?,-1.1%,17.4%,-3.9
CC(NC(=O)COC(=O)Cc1ccc(Cl)cc1)c1ccccc1 (stereo not drawn),-11.1%,4.4%,0.6%,-2.6%,-11.0%,0.8
SMILES,PLK1 PBD block,Rango dissoc inh,Rango-impB inh,KAT2A inh,VDR inh,PI5P4Ka inh
Cc1sc(NC(=O)C2C3CCC(C3)C2C(=O)O)c(C(N)=O)c1-c1ccc(C(C)(C)C)cc1 (stereo not drawn),?,-14.2%,-0.2%,-1.1%,-20.7%,-8.3
COc1ccc(C(=O)N=c2nc(-c3ccccc3)n(-c3ccccc3)s2)cc1,nt,nt,nt,nt,-12.6%,nt
COc1ccccc1C(=O)/C=C/c1ccc(N2CCCCC2)c([N+](=O)[O-])c1,-13.7%,5.2%,-0.2%,-24.6%,79.4µM*,-6.1
Cn1nc([N+](=O)[O-])c(C(C#N)c2ccccn2)c(Cl)c1=O (stereo not drawn),29.9µM*,-27.3%,-5.6%,-9.8%,-5.6%,-3.0
CCCOC(=O)c1c(NC(=O)CCCn2nc([N+](=O)[O-])cc2C)sc(C(=O)OC)c1C,-10.8%,13.5%,0.0%,-2.0%,-5.0%,1.1
Cc1ccc(S(=O)(=O)N2[C@@H](c3ccccc3)C(C(=O)O)=CC[C@H]2c2ccc(Cl)cc2)cc1,23.8µM*,26.4%,3.0%,-3.6%,?,0.0
Cc1ccc(O)c(C2=NNC(c3ccc(Cl)cc3)C2)c1 (stereo not drawn),-8.7%,-1.1%,4.1%,-13.1%,-20.8%,4.8
CCCC1=NN2C(=N)/C(=C\c3ccc(SCc4ccco4)o3)C(=O)N=C2S1,23.8µM*,?,?,?,1.7%,-56.4*
O=C(Nc1ccc2c(c1)OCO2)Nc1ccccc1F,4.7%,16.9%,-3.1%,-5.6%,14.3%,-8.8
C[C@@H]1CCC2[C@](C)(CO)C(O)CC[C@@]2(C)[C@@]12CC[C@](CO)(CCO)O2 (stereo partly drawn),nt,nt,nt,-0.1%,9.4%,nt
COc1cccc(O)c1O,nt,nt,nt,-20.1%,50.1µM*,nt
O=C(N/N=C/c1ccc(O)cc1O)C(=O)N/N=C/c1ccc(O)cc1O,11.9µM*,?,?,0.7%,?,-25.4
O=c1cc(CO)oc(C(Nc2ccccn2)c2cccc(F)c2)c1O (stereo not drawn),23.8µM*,13.3%,1.9%,-19.8%,15.8µM*,-15.2
CCCCn1c(SCC(=O)c2ccc(OC)cc2OC)nc2cc(S(N)(=O)=O)ccc21,-11.9%,-17.4%,3.6%,-15.8%,-3.8%,-54.5*
COc1cc(NC(=O)c2cc(-c3cccc(OC)c3)n[nH]2)cc(OC)c1,nt,nt,nt,-7.3%,3.2%,nt
O=C(CSc1nc(-c2ccccc2)ns1)NCC1CCCO1 (stereo not drawn),15µM*,12.5%,-3.7%,-3.8%,-27.8%,-3.0
O=C(O)c1ccc2c(c1)C(=O)N(Cc1ccccc1)C2=O,-7.3%,-8.6%,-1.8%,-1.3%,5.8%,-72.8*
COc1ccccc1NS(=O)(=O)c1cc(NC(=O)Nc2ccc(Cl)cc2Cl)ccc1N1CCCCC1,?,5.8%,0.3%,-5.5%,-15.6%,4.7
CCN(CC)N=Nc1ccc(C(=O)O)cc1,4.8%,-4.0%,6.8%,-2.4%,40.5%,4.1
CCOc1ccc(CCNC(=O)c2ccc(-c3nc(COc4ccc(C)cc4)c(C)o3)cc2)cc1,nt,nt,nt,1.5%,4.9%,nt
